# Hits are enriched below; roughly 2.9% of the tested compounds scored in any of these assays.
# MRP resist rev = MRP-mediated drug resistance reversal | H69AR cells + 2 uM doxorubicin, CellTiter-Glo, 72 h | differential viability (reversal), % at 10 µM | 0.04% of 85,000 active | AID 602;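 active = viability drop by adding the cancer drug above about 55%, with treated viability meeting a 40% cutoff, limit read from the data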;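 also: viability without doxorubicin minus viability with 2 µM doxorubicin for each compound; larger differential means the compound sensitizes cells more to doxorubicin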
# ERa SRC1 inh = ER-alpha (human) coactivator binding inhibition; P03372; TR-FRET ER-alpha LBD / SRC-1 peptide, estradiol-bound; inhibition, % at 25.6 µM; 1.7% of 86,000 active; AID 629; in the data active = inhibition above about 50%;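 also: 0% = receptor plus peptide control and 100% = peptide only without receptor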
# MRP-1 activ = activates MRP-1 | viability increase, % at 10 µM | H69AR cells + doxorubicin, viability rescue, CellTiter-Glo | 0.61% of 140,000 active | AID 799;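 active = viability gain under doxorubicin at or above a set limit, the compound median plus 3 SD, cut at about 4.7% in these data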;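 also: MRP-1 overexpressing cells given doxorubicin 25 µM after compound pretreatment; 18-22 h compound pretreatment then 72 h with doxorubicin before readout; 0% = doxorubicin-only wells and 100% = vehicle-treated cells without doxorubicin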
# Smad3 inh = Smad3 (human) transcription factor binding inhibition; 0.29% of 88,000 active; TR-FRET Smad3/Dy647-FoxH1 peptide binding, europium anti-His; inhibition, % at 25 µM; P84022; AID 630;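 active = compounds that reduce the energy-transfer binding signal between the protein and its labelled peptide by more than half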;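 also: 0% = Smad3 plus labelled peptide maximal FRET and 100% = peptide-only background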
# ERa SRC1 pot = enhances coactivator binding to human estrogen receptor alpha | TR-FRET ERalpha-LBD/SRC-Cy5 coactivator binding, 2 h; 100 = basal binding, no effect | coactivator binding (% of control), % at 25.6 µM | 1.3% of 86,000 active; in the data active = activity above about 200%;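 also: binding measured in presence of low estradiol as agonist stimulus; 0% = peptide alone without receptor and 100% = receptor with peptide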
# ERb SRC1 inh = ER-beta (human) coactivator binding inhibition | TR-FRET ER-beta LBD / SRC1-Cy5 peptide binding; receptor agonist-loaded with 1 µM estradiol | 1.3% of 86,000 active | AID 633 | inhibition, % at 25.6 µM;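 active = compounds whose percent inhibition of the receptor-coactivator binding signal exceeds about 50% in the single-dose screen, limit read from the data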;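 also: 0% = receptor plus peptide wells without compound and 100% = peptide-only wells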
# Target sequence (Q92731 whole entry, looked up, the tested form may be a part): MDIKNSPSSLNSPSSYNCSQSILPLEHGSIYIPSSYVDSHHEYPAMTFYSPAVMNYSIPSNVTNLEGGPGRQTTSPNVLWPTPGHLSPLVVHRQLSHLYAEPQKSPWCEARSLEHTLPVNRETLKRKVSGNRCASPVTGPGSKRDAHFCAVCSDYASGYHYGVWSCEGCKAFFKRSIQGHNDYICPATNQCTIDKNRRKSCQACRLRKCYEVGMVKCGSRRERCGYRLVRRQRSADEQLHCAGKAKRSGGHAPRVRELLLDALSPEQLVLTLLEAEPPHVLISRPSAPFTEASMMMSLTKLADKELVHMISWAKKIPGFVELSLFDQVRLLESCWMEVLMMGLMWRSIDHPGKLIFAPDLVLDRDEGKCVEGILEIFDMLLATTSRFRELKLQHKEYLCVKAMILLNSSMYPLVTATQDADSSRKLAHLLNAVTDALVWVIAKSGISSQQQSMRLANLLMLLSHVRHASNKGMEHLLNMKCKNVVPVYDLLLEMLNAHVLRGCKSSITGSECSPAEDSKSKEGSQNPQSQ
# * hit, by the source's call; nt = no result shown; + = active, no number; [ ] = another dose, or the depositor's remark.
SMILES,MRP resist rev,ERa SRC1 inh,MRP-1 activ,Smad3 inh,ERa SRC1 pot,ERb SRC1 inh
CCOC(=O)c1sc(-c2ccc(OC)cc2)cc1NC(C)=O,nt,nt,3,nt,nt,nt
O=C(OCc1ccc([N+](=O)[O-])cc1)C1CCN(S(=O)(=O)c2ccccc2)CC1,nt,nt,-1,nt,nt,nt
CCOC(=O)c1sc(C)c2c1NC(c1ccc(N(C)C)cc1)NC2=O (centres undefined),-3,11,-4,-3,216*[fluorescence artefact?],12
NNC(=O)[C@@H](O)[C@H](O)C(=O)NN,nt,nt,nt,-8,nt,nt
Cn1c(=O)c2cc(S(=O)(=O)NC(C(=O)N3CCCCCC3)c3ccccc3)ccc2n(C)c1=O (centres undefined),0,-3,-1,5,122,-6
CCCc1cc(-c2nc(-c3ccc(Cl)cc3)cs2)ccn1,nt,nt,3,nt,nt,nt
COc1ccccc1N=c1oc2c(OC)cccc2cc1C(=O)NCc1ccco1,0,6,-6,11,109,10
Cc1ccc(NC(=O)COc2ccc(/C(N)=N/O)cc2)cc1C,-3,nt,-3,nt,nt,nt
CCOc1ccc2nc(Nc3nc4c(c(=O)[nH]3)CCC4)nc(C)c2c1,2,52*[fluorescence artefact?],nt,19,178,36
Cc1ccc(S(=O)(=O)NCCC(=O)Nc2cccc(Cl)c2)cc1,nt,nt,-3,nt,nt,nt
COc1ccc(NC(=O)CSC2CC(=O)N(c3ccc4c(c3)OCCO4)C2=O)cc1 (centres undefined),-12,-7,0,5,130,-4
COCCN(CCOC)C(=O)c1sc2nc(-c3ccccc3)cn2c1C,7,-7,0,7,103,1
Brc1ccccc1-c1nnc(CSc2nnnn2-c2ccccc2)o1,12,51*,-1,4,88,27
Oc1cc(CN2COc3ccccc32)c(O)cc1CNC1CCCCC1,nt,nt,nt,74*,nt,nt
CCC(=O)Nc1cc(OC)c(NC(=O)c2ccccc2)cc1OC,16,64*[fluorescence artefact?],-1,-3,59,53*[fluorescence artefact?]
CC(=O)Nc1ccc2c(c1)C(=Nc1ccc(C(=O)O)cc1)c1ccccc1-2,nt,nt,nt,-3,nt,nt
CCn1c(C)nc2cc(-c3nnc(-c4c(-c5ccccc5)noc4C)o3)ccc21,13,-18,-4,15,373*[fluorescence artefact?],-3
O=C(NCCCN1CCCCCC1)C1CC(=O)N(CCc2ccccc2)C1 (centres undefined),-6,3,0,60*,966*[fluorescence artefact?],22
COc1ccc(-c2nnc3sc(CN4C(=O)c5ccccc5C4=O)nn23)cc1,20,16,nt,-30,227*,8
Cc1sc2ncnc(SCC#N)c2c1C,11,76*[fluorescence artefact?],0,4,97,48
COc1ccc(CN[C@H](C)C(=O)O)cc1,nt,nt,nt,-7,nt,nt
Cn1c(=O)cc(SCC(=O)NCC2CCCO2)c2ccc(Cl)cc21 (centres undefined),0,3,-1,50*[fluorescence artefact?],104,5
Cc1ccc(Nc2nnc(SCC(=O)NCc3ccco3)s2)cc1,1,68*,0,7,74,49
COc1ccc(C(=O)Nc2cc(-c3nn4c(C)nnc4s3)ccc2C)cc1,7,8,-1,22,87,2
CCc1c(C#N)c(N)nc(SCC(=O)OCc2ccccc2)c1C#N,-17,26,-2,27,207*[fluorescence artefact?],28
SMILES,MRP resist rev,ERa SRC1 inh,MRP-1 activ,Smad3 inh,ERa SRC1 pot,ERb SRC1 inh
COc1cc(NCCCCCCCN)c2ncccc2c1,0,78*[fluorescence artefact?],-3,16,38,39
COc1ccc(-n2c(SCC(=O)N3CCCC3)nc3c([nH]c4ccccc43)c2=O)cc1,-15,87*,nt,-8,124,60*[fluorescence artefact?]
COc1ccc(OC)c(-c2cc(C(=O)Nc3c(C)nn(Cc4ccccc4C)c3C)no2)c1,2,-1,9.3*,4,98,1
Cc1cc(-c2ccccc2)nc2cc(C(=O)N(Cc3ccccc3)Cc3ccccc3)nn12,-22,-11,2,11,204*,-6
CC(C)(C)NC(=O)/C=N/O,5,3,0,-7,102,99*[fluorescence artefact?]
CCOC(=O)N1CCC(NC(=O)c2cccn3c(=O)c4cc(Br)ccc4nc23)CC1,15,60*[fluorescence artefact?],-2,0,288*[fluorescence artefact?],42
O=C(O)CC1(C(=O)O)CCCCC1,nt,nt,nt,-10,nt,nt
O=C1CC(c2ccccc2)c2cc(O)ccc2O1 (centres undefined),nt,nt,5.1*,nt,nt,nt
COc1ccc(CN2C(=O)c3cccnc3C2Nc2cc(Cl)ccc2OC)cc1 (centres undefined),19,-37,-1,4,357*[fluorescence artefact?],-9
Cc1csc2ncc(C(=O)Nc3ccccc3F)c(=O)n12,-8,29,nt,-3,137,21
CCN1CCCC1CNC(=O)CSc1cc(=O)n(C)c2cc(Cl)ccc12 (centres undefined),15,6,-3,53*[fluorescence artefact?],112,-14
O=[N+]([O-])c1cc2c(cc1/C=N/Nc1nc(N3CCCC3)nc(N3CCCC3)n1)OCO2,nt,nt,3,nt,nt,nt
CC1(C)Cc2c(ccc3ccccc23)C(c2cc3ccccc3oc2=O)=N1,17,60*[fluorescence artefact?],-2,6,73,18
Cc1cc(C)c2nc3c(c([C@H](O)[C@@H]4CCCCN4)c2c1)CC/C3=C\c1ccc(Cl)cc1,nt,nt,nt,12,nt,nt
COc1cc2c(cc1OC)-c1cc(NCc3ccccn3)nc(=O)n1CC2,16,-10,-2,10,513*[fluorescence artefact?],48
Cc1c(CN(C)C)c2c(n1C)C(=O)c1ccc(Br)cc1-2,12,-12,-3,-2,176,-16
CCOC(=O)C1=C(C)Nc2ncnn2C1c1cccnc1 (centres undefined),-12,-7,177*,0,89,-13
COc1cc(CN2CCCCC2)cc2cc(C(=O)O)c(=O)oc12,nt,nt,nt,14,nt,nt
CCOC(=O)CN(C(=O)CSc1nnc(COc2ccc(OC)cc2)n1C)c1ccccc1,-12,-4,5.6*,2,98,7
CC(=O)NC12CC3CC(C)(C1)CC(NC(C)=O)(C3)C2,2,-6,1,1,124,7
CC(C)=C1C2CCC1C1C(=O)N(c3ccc(C)c(C)c3)C(=O)C21 (centres undefined),nt,nt,-2,nt,nt,nt
Cc1ccc(-c2noc(CCC(=O)N3CCCc4ccccc43)n2)cc1,-11,6,-1,1,97,4
C[C@]12C=CC(=O)C=C1CC[C@H]1[C@@H]3C[C@@H](O)[C@](O)(C(=O)CO)[C@@]3(C)C[C@H](O)[C@@]12F,nt,nt,5.2*,nt,nt,nt
Cc1c(C(=O)Nc2ccncc2)sc2nc(-c3ccc(F)cc3)cn12,-3,-6,-5,5,367*[fluorescence artefact?],7
CCN1CCN(Cc2ccc(NC(=O)Nc3cccs3)cc2)CC1,4,40,-1,-7,71,72*[fluorescence artefact?]
Cc1cc(Cc2cc(C)cc(C(C)(C)C)c2O)c(O)c(Cc2cc(C)cc(C(C)(C)C)c2O)c1,nt,nt,nt,34,nt,nt
C=CCc1c(C)nc(-c2ccccc2)nc1N/N=C(\C)c1ccc(N)cc1,nt,nt,5.7*,nt,nt,nt
COc1cc(NCCC(=O)O)c2ncccc2c1,nt,nt,nt,6,nt,nt

# Screens from PubChem BioAssay.
